The whole screen tested about 69,000 compounds, of which about 8,600 (12%) showed an effect of 50% or more. The list comes from a sample in which strong results are over-represented; it also holds similar structures and randomly drawn compounds.

The test system of this test is Plasmodium berghei. Kind of test: Screen against P. berghei liver stage (PbLuc), transformed with Luciferase, at 10uM. The test is classed as functional, HepG2. Particulars: tested at 10 uM.
Consider `COc1c(CNCCNC(=O)c2cccs2)c(C)nn1C`, for which the INHIBITION was -79.3%.
`O=C(NS(=O)(=O)Cc1ccc(F)cc1)C1CCOc2ccccc21` (stereo not drawn): the INHIBITION is 50.7%.
`Cc1cnn(CC2CCCN2Cc2nccn2C)c1` (stereo not drawn): the INHIBITION is on record as 41.2%.
Consider `CCNc1c(NC(=O)NC(C)C)c(=O)oc2ccccc12`, for which the INHIBITION came out at 40.3%.
Next, `Cc1noc(NCc2cn(C)nc2-c2cccnc2)n1`: 41.5%; `Cc1cc(NCCC(=O)NC2CCCC2)nc(-c2ccncc2)n1`: 4.52%.
With `CN(C)c1nc2c(c(N3CCc4c(c(CO)nn4C)C3)n1)CCNC2`, the INHIBITION was determined as -2.43%.
Take `CCS(=O)(=O)N1C[C@@H]2C[C@H](C(=O)N(C)C)[C@H](C1)O2`: the INHIBITION was 22.2%.
In the case of `Cc1ncsc1-c1nnc(C2CCN(Cc3ccccc3Cl)CC2)o1`, the INHIBITION is reported as 29.3%.
As to `CCCNC(=O)c1cccc(CNCc2csc(C(C)C)n2)c1`, the INHIBITION came out at 55.1%.
With `Cc1ccc(-n2ncc(C(=O)NC3CC(C)(C)NC(C)(C)C3)c2N)cc1`, the INHIBITION turned out to be -21.1%.
As for `COCc1nn(C(C)C)c2c1CCN(Cc1ccsc1)C2`, the INHIBITION is recorded as -21.1%.
As for `COc1cc(CNC(C)Cn2cccn2)cc2c1OCO2` (stereo not drawn), the INHIBITION stood at 12.6%.
`O=C(CN1C[C@@H]2CC[C@H]1CN(Cc1ccccn1)C2)NCc1cccs1`: the INHIBITION stood at 51.1%.
For the molecule `COc1ccc2cc(NC(=O)CCCNc3ncccn3)cnc2c1`, the INHIBITION is recorded as 46.1%.
The figure for `Cc1sc2c(C3CCCN(S(C)(=O)=O)C3)nc(C)n2c1C` (stereo not drawn) is -22.6%.
Turning to `O=C(O)CCC(=O)Nc1nn(Cc2ccccc2Cl)cc1Cl`, the INHIBITION is listed as 19.3%.
With `CN(C)Cc1ccnc(C2CCCN2Cc2ccncc2)n1` (stereo not drawn), the INHIBITION is listed as 40.4%.
The figure for `CCNc1ncc(C(=O)N[C@H](C(N)=O)c2ccccc2)cn1` is 17.1%; for `CCn1cncc1CNc1ccc(-c2nc(CC(C)C)no2)cn1` it is 52%.
With `C[C@@H]1CN(C(=O)NC2CC2)C[C@]12CCN(c1ccsc1)C2=O`, the INHIBITION is 17.1%.
Turning to `CC1CN(C)CCN1CC(=O)NCCOc1ccc(Cl)cc1` (stereo not drawn), the INHIBITION was 35.95%.
For `CN1CCN(Cc2cn3c(n2)CN(C2CCOCC2)CC3)CC1`, the INHIBITION is 11.6%.
For `Oc1coc2cc(OC[C@@H]3CCCN4CCCC[C@H]34)ccc12`, the INHIBITION worked out at 56.2%.
For `CNS(=O)(=O)c1cnccc1N1CCN(C(C)C)CC1`, the INHIBITION amounted to -5.26%.
As for `Cc1cc(-c2ccc(C(=O)O)cc2)nc(C2CCN(C(C)C)CC2)n1`, the INHIBITION is reported as 2.71%.
For `CC(C)SCC(=O)N1CCc2c(nc(N(C)C)nc2N(C)C)C1`, the INHIBITION was determined as 61.1%.
`O=C(c1ccc(-n2cccn2)nc1)N1CCC(c2ccc(O)cc2)CC1`: the INHIBITION is reported as 50.1%.
Take `Cc1csc(Nc2cc(C3CCCCN3C)nc(C)n2)n1` (stereo not drawn): the INHIBITION is reported as 16.5%.
Turning to `Cc1ccc(S(=O)(=O)NC(=O)CCc2ccco2)cc1N(C)C`, the INHIBITION is -18.9%.
As to `O=C(NC1CCCC1)c1cc2c(s1)CCN2C(=O)c1ccccc1`, the INHIBITION is 55.9%.
With `CCN(CC)C(=O)Cn1ccc2cc(NC(=O)C3CC3)ccc21`, the INHIBITION turned out to be 52.7%.
On to `Cn1ccnc1CN1CCN(CC(O)c2ccccc2)CC1` (stereo not drawn), for which the INHIBITION is listed as 4.52%.
Next, `CN(C(=O)CN1CCCc2cc(F)cc(F)c21)c1ccccc1`: 43.9%.
Regarding `Cc1cccc(C(=O)N2CCC3(CC2)CC(c2cnn(C)c2)CO3)c1` (stereo not drawn), the INHIBITION came out at 69.5%.
Next, `O=C(O)[C@@H]1CN(C(=O)c2ccc(O)cc2)C[C@H]1c1cccc(F)c1`: -19.5%; `O=C(NCCN1CCC(c2cccs2)CC1)Nc1cccs1`: 9.54%; `Cc1ccc(CN2CC[C@@H]3[C@@H](CO[C@H]3CN3CCN(C)CC3)C2)s1`: -35.9%.
Take `CCNc1cc2c(nn1)CCN(C(=O)c1ccoc1)C2`: the INHIBITION is 39.2%.
On to `O=C(CCc1cc2n(n1)CCNC2)NCCS(=O)(=O)N1CCCC1`, for which the INHIBITION amounted to -18.1%.
As for `OC(CN1CCN(Cc2cccnc2)CC1)c1cccs1` (stereo not drawn), the INHIBITION turned out to be 10.1%.
With `Cc1ccc(NC2CCN(C(=O)c3cc4c(s3)CCC4)CC2)nn1`, the INHIBITION amounted to -11.4%.
With `CCCc1nnc(NC(=O)N2CCCC(NC(C)=O)C2)s1` (stereo not drawn), the INHIBITION is recorded as 17%.
The figure for `CCCc1cc(=O)[nH]c(-c2ccccc2CN(C)CCC(C)C)n1` is 36.6%; for `Cc1cnc(CNC(=O)[C@@]23CCO[C@@H]2CCN(C2CCCC2)C3)cn1` it is 18.6%; for `CCc1ncc(C(=O)N2CCC(Nc3ccc(C)nn3)CC2)s1` it is -58.7%.
As to `CCn1cc(CN2CCC(N3CCC(O)CC3)CC2)cc1C#N`, the INHIBITION is recorded as 64.9%.
As to `CCCc1nnc(N2CCC3(CCC(=O)N(C)C3)CC2)o1`, the INHIBITION is given as 47.2%.
For the molecule `O=C1CCC2(CCN(Cc3cscn3)CC2)CN1CC1CCCO1` (stereo not drawn), the INHIBITION was -23.5%.
Take `c1cnn(CC2CCCCN2Cc2nc(-c3ccoc3)no2)c1` (stereo not drawn): the INHIBITION is 31.8%.
Turning to `CC(=O)N[C@@H]1CN(Cc2nc3ccccc3[nH]2)C[C@H]1c1ccc(C)o1`, the INHIBITION was found to be 39%.
With `O=C(C1CCCO1)N1C[C@@H]2CCN(c3cnccn3)C[C@@H]2C1` (stereo partly drawn), the INHIBITION is listed as 28.4%.
Turning to `O=S(=O)(C1CC1)N1CCC2(CCN(Cc3nccs3)CC2)CC1`, the INHIBITION is listed as -12.1%.

The values above are taken from ChEMBL document CHEMBL4513216, “Probing the Open Global Health Chemical Diversity Library for Multistage-Active Starting Points for Next-Generation Antimalarials” (ACS Infect Dis, 2020).
